According to PubChem BioAssay AID488969 (Vanderbilt High Throughput Screening Facility, 2010):
Whole data set: some 110,000 compounds, median “z-score” near -0.1, cut for the highest 2% near 2. The list comes from a sample in which the highest values are over-represented; it also holds similar structures and randomly drawn compounds. Active and inactive are the calls of the source.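 Rule for the calls: active = z-score in the third read window above 3 or below -3; inactive = the rest.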

The compounds below were run against Metabotropic glutamate receptor 8 (Rattus norvegicus) (UniProt P70579) (assay: mGluR8 Gi/Go-coupled signaling modulation – cell-based, rat, thallium flux, HTS, primary screen (AID 488969)). Details: HEK293 rat mGluR8, GIRK (G protein-gated inwardly rectifying potassium channel) thallium flux, FluoZin2; at 10 µM; stronger effect = higher value; submaximal glutamate (EC20) added with thallium.
Chain of Metabotropic glutamate receptor 8 (Rattus norvegicus) (P70579 whole entry, looked up): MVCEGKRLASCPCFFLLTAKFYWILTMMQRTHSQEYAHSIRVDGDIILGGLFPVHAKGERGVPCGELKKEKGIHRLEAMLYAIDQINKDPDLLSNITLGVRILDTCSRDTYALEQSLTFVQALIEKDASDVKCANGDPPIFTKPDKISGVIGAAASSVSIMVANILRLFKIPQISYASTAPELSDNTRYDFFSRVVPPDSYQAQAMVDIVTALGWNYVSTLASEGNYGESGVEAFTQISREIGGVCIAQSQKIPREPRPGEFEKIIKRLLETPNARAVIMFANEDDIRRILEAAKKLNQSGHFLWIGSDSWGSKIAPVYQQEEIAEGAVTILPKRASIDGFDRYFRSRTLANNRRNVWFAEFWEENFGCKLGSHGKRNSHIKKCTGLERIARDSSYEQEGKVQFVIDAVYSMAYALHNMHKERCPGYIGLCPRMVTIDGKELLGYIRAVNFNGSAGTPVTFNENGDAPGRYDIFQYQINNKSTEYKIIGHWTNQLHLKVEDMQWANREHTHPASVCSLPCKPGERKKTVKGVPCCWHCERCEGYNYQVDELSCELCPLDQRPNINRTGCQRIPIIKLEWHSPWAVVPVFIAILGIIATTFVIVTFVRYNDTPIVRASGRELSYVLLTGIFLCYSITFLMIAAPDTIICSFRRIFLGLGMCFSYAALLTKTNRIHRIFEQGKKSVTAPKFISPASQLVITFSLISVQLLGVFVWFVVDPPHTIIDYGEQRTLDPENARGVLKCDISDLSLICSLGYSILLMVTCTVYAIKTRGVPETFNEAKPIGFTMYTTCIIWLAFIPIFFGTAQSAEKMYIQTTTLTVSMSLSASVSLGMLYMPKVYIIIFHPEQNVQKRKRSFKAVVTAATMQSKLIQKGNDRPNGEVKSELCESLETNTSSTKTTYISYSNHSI

Compound	z-score
CCC1CCCCN1CCn1c(=S)[nH]c2cc(OC)c(OC)cc2c1=O (centres undefined)	2.07
CCN(c1ccccc1)S(=O)(=O)c1ccc(C(=O)Oc2ccc(C(C)=O)cc2)cc1	-0.819
CCN(CC)CC(=O)Nc1ccc2c(c1)N(C(=O)CN(CC)CC)c1ccccc1CC2	-0.342
CCN(CC)CCNC(=O)c1ccc(N2CCCCC2)c(NS(=O)(=O)c2ccc(C)cc2)c1	2.96
CCOC(=O)CC1=C(C(=O)OCC)C(c2cccs2)C(C#N)=C(N)O1 (centres undefined)	3.6 (active)
COC(=O)c1ccc(C2C(Oc3ccc(OC)cc3)C(=O)N2CCc2ccc(OC)c(OC)c2)cc1 (centres undefined)	-0.234
COc1ccccc1OCCCCCc1c(C)n[nH]c1C	-0.151
CCCCN(Cc1ccccc1)S(=O)(=O)c1cc(Br)cc2c1N(C(C)=O)C(C)C2 (centres undefined)	2.82
O=C(NNC(=S)NC1CCCCC1)c1sc2ccccc2c1Cl	-0.163
O=C(CCn1c(=S)[nH]c2ccccc2c1=O)NCC1CCCO1 (centres undefined)	-0.275
NC(=S)N=Nc1c(O)[nH]c2ccc(F)cc12	1.48
CC1Cc2ccccc2N1C(=O)CSc1nnc(CNc2ccccc2)o1 (centres undefined)	-0.151
O=C(NC(=S)NNC(=O)c1cccs1)c1ccc(Br)o1	4.37 (active)
C=CCOc1ccc(/C(O)=C2\C(=O)C(=O)N(CCCOC)C2c2ccc(O)c(OC)c2)cc1 (centres undefined)	-0.44
CCOC(=O)CSc1cc(CSc2ccccc2)nc(-c2ccccc2)n1	4.85 (active)
CC(C)C(=O)Nc1cccc(NC(=O)c2cc3ccccc3o2)c1	7.7 (active)
CCN(CC)CCCn1c(=S)[nH]c2cc(C(=O)OC)ccc2c1=O	0.199
COCCN=C1Sc2nc3c(C)cccc3cc2CN1Cc1ccco1	0.0241
O=C(NCCc1ccncc1)Nc1ccccc1	0.141
Cc1ccc(Cn2c(SCC(C)C)nc3c2c(=O)n(C)c(=O)n3C)cc1	-0.493
C=CCNC(=S)NNC(=O)c1ccc(OCCCC)cc1	-0.162
CCCC(=O)Nc1nnc(SCC)s1	0.0928
O=C(c1cc2sccc2n1Cc1ccc(F)cc1)N1CCCc2ccccc21	0.225
CCCCn1nnc(NC(=O)COc2ccc(Cl)c(C)c2)n1	0.0561
COc1cc(Nc2nc(SCC#N)nc3ccccc23)cc(OC)c1OC	2.31
COCC(=O)Nc1cccc2ccccc12	0.3
O=C1CC(c2ccc3c(c2)OCO3)c2cc3c(cc2N1)OCCO3 (centres undefined)	0.0815

Compound	z-score
Cc1cccc(-n2c(O)c(/C=N/NC(=O)c3ccccc3Cl)c3ccccc3c2=O)n1	5.65 (active)
Cc1nc(NC(=O)COc2ccccc2)sc1C(=O)Nc1ccccc1	-0.075
COc1ccc(C)cc1C1=Nc2ccccc2C1(C)C	-0.42
COc1ccc(-n2c(N)c(C(=O)NCc3cccnc3)sc2=S)cc1	0.463
COc1ccc(NC(=O)c2cc3ccccn3n2)cc1	-0.0979
Cc1ccc(/C([O-])=C(/C(=S)NCc2ccco2)[n+]2ccccc2)cc1	-0.112
Cc1ccc(-n2nnnc2-c2nc3ccccc3s2)cc1	6.16 (active)
COc1ccc(CNC(=O)Cc2c(C(=O)O)[nH]c3ccccc23)cc1	-0.136
O=C(c1ccccc1)n1nc(-c2ccccc2)nc1NCc1ccco1	0.149
COc1ccc(-c2nnn(CC(=O)N(C3CCCCC3)C(C)C(=O)NC3CCCC3)n2)cc1OC (centres undefined)	1.3
O=C(NC(=S)Nc1cc([N+](=O)[O-])ccc1Cl)c1ccccc1	12.9 (active)
O=C(N/N=C/c1cccs1)C1COc2ccccc2O1 (centres undefined)	0.238
COC(=O)c1ccccc1NC(=S)N(Cc1ccc2c(c1)OCO2)Cc1cc2ccc(C)cc2[nH]c1=O	0.26
COc1ccc(CSc2nc(C)cc(=O)[nH]2)cc1Br	-1.02
COc1cccc(/C=N/NC(=O)CCn2nnc3ccccc32)c1	2.1
Cc1[nH]n(-c2cccc3ccccc23)c(=O)c1/C=N/c1sc2c(c1C#N)CCC2	8.05 (active)
COc1ccc([N+](=O)[O-])cc1NC(=O)C1CCCO1 (centres undefined)	-0.326
CCCC(=O)Nc1nc2ccc(S(N)(=O)=O)cc2s1	-0.295
O=C(NC(NC(=S)Nc1ccccc1C(=O)O)C(Cl)(Cl)Cl)c1ccco1 (centres undefined)	-0.106
O=C(N/N=C/c1ccc[nH]1)c1cccc([N+](=O)[O-])c1	-0.104
CS(=O)(=O)c1ccc2nc(NC(=O)Nc3ccc(Cl)cc3)sc2c1	0.161
CCC(=O)Nc1nnc(CSCc2ccc(F)cc2)s1	0.0266
CC(C)(C)c1ccc(OCC(=O)N/N=C/c2ccsc2)cc1	0.2
COc1cccc(/C=N/NC(=O)C(=O)N2CCCC2)c1OC	-0.494
COc1ccc(-c2nnc(SC(C)C(=O)Nc3ccc4c(c3)OCCO4)o2)cc1 (centres undefined)	1.65
COc1ccc(OC)c(/C=N/NC(=O)CC2C(=O)NN=C2C)c1 (centres undefined)	-0.12
Cc1sc(-n2c(C)cc(/C=C3\SC(=S)NC3=O)c2C)c(C#N)c1C	2.26

Compound	z-score
CC(C)Oc1cccc(C(=O)NC(=S)Nc2cccc(C(F)(F)F)c2)c1	0.755
O=C(Nc1ccc2c(c1)OCO2)C1CCN(C(=O)CSc2ncnc3ccccc23)CC1	-0.185
COc1cc(-n2c(=O)c3ccccc3n(Cc3ccccc3)c2=O)cc(OC)c1OC	-0.047
COc1ccc(C(C(=O)NC(C)(C)C)N(CC2CCCO2)C(=O)CCC(=O)Nc2cc(C)on2)cc1 (centres undefined)	-0.202
C=CCn1c(-c2ccccc2)c[nH]c1=S	0.229
COc1ccc(Cl)cc1C(=O)NNC(=S)NC(=O)c1cc(-c2ccc(Cl)cc2)nc2ccccc12	0.219
COC(=O)c1ccc(C(=O)OC)c(NC(=O)COC(=O)CC2CC3CCC2C3)c1 (centres undefined)	-0.338
O=C(NC1CCCCCC1)C1C2C=CC3(CN(Cc4cccnc4)C(=O)C13)O2 (centres undefined)	0.211
CNC(=S)N1CCN(c2cccc(OC)c2)CC1	0.273
CCCn1c(SCC(=O)NC2CCCCC2C)n[nH]c1=O (centres undefined)	0.79
O=C(Oc1c(Cl)cc(Cl)c2cccnc12)c1cccc([N+](=O)[O-])c1	9.18 (active)
COc1cc(/C=C2\SC(=S)N(Nc3ncc(C(F)(F)F)cc3Cl)C2=O)ccc1O	1.29
C=CCn1c(-c2ccc(OC)cc2)csc1=Nc1c(C)n(C)n(-c2ccccc2)c1=O	-0.422
Cc1ccccc1OCC(=O)NC1=NCCS1	0.0476
Cn1c(NC(=O)c2cccs2)c(-c2cccs2)c(=O)c2ccccc21	0.899
CCN(CC)CCCNC(=O)c1cc2c(=O)n(C)c3ccccc3c2n1C	1.21
CCCNC(=O)C(NS(=O)(=O)c1cccc2nsnc12)c1ccccc1 (centres undefined)	-0.0978
Nn1c(SCc2cccc3ccccc23)nnc1-c1ccco1	0.217
COCCCN1C(=O)c2ccccc2C1C(=O)NC1CCCCCC1 (centres undefined)	0.0327
CCOCCCNC(=O)c1ccc(CS(=O)(=O)Cc2cccc(C)c2)o1	0.789
CCc1nc(SCC(=O)Nc2nnc(CC)s2)c2c(C)c(C)sc2n1	8.71 (active)
Cc1ccc(SCc2nc3ccccc3[nH]2)cc1	-0.0609
CCOC(=O)c1ccc(NC(=O)c2cc(OC)c(OC)c(OC)c2Br)cc1	0.551
CCOC(=O)C1=C(C)NC(=O)NC1c1ccc(Br)o1 (centres undefined)	2.92
O=C(CSc1ccc(-c2ccccc2)nn1)c1ccccc1	0.0905
